Structures are written as SMILES. Results filed as inconclusive are left out. The source made the active and inactive calls. Calls come from the whole dose curve; as a rule, active = well fitted inhibition curve with a large enough effect; inconclusive = small, poorly fitted or top-dose-only effect, or effect the other way; inactive = flat fitted curve, though single readings scatter.
% is set by controls: 0 for no effect and ±100 for the full control effect.

The target of this assay is ATP-dependent 6-phosphofructokinase (Trypanosoma brucei brucei) (UniProt O15648). Description: qHTS Assay to Find Inhibitors of T. brucei phosphofructokinase: hit validation (AID 492961).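 Note: luminescence reports ADP formed as PFK phosphorylates fructose-6-phosphate with ATP.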 As to conditions: T. brucei PFK, ADP-Glo luminescence; series mostly up to 51.4 µM; activity change, negative = inhibition: at the top concentration. The essentials: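 Inhibition of parasite PFK is measured as reduced ADP formation, quantified via luciferase after ATP depletion. Assay used 0.1 mM ATP, 0.5 mM F6P, 1.25 nM enzyme, 45 min incubation.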
Chain of ATP-dependent 6-phosphofructokinase (Trypanosoma brucei brucei) (O15648 whole entry, looked up): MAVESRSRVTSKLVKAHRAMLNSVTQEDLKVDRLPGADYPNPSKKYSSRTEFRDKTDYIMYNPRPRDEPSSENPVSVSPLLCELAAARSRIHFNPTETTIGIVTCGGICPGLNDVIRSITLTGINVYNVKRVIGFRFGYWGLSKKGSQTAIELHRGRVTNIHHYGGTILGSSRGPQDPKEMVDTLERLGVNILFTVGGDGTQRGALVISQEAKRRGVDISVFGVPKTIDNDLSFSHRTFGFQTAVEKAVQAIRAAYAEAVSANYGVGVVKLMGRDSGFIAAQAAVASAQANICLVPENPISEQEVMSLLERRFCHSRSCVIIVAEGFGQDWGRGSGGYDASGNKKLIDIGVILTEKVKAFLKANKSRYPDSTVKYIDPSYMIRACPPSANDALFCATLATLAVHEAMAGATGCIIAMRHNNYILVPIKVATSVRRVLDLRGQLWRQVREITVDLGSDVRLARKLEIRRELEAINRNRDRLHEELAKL
As for `COc1cc(O)cc(O)c1`, the “activity change, negative = inhibition” value was 6.7% (inactive).
Then `O=C(c1ccccc1)C(O)c1ccccc1` (stereo not given), with 1.63% (inactive); and `CC(=O)SC[C@@H](Cc1ccccc1)C(=O)NCC(=O)OCc1ccccc1`, with 6.06% [at 24.3 µM] (inactive).
Then `CCS(=O)(=O)CCn1c([N+](=O)[O-])cnc1C`, with 11.2% [at 24.3 µM] (inactive).
Then `Cc1c(NC(=O)c2cccnc2)c(=O)n(-c2ccccc2)n1C`, with -4.94% [at 24.3 µM] (inactive).
Take `NS(=O)(=O)c1cc(-c2nn[nH]n2)c(NCc2cccs2)cc1Cl`: the “activity change, negative = inhibition” value is -5.03% (inactive).
In the case of `CC(N)CCCC(C)(C)O` (stereo not given) it was -6.83% (inactive); in that of `C[C@H]1COc2c(C3(N)CC3)c(F)cc3c(=O)c(C(=O)O)cn1c23`, -6.5% (inactive); in that of `O=C(O)CCC(=O)O`, 4.36% (inactive).
In the case of `NC(=O)c1ccc([N+](=O)[O-])cc1Cl` it was 13.1% (inactive).
In the case of `COC(=O)c1cccnc1` it was 3.81% (inactive).
For the compound `O=C(OOC(=O)c1ccccc1)c1ccccc1`, the “activity change, negative = inhibition” value is 2.45% (inactive).
With `CNCc1ccccc1`, the “activity change, negative = inhibition” value is -3.58% (inactive).
Then `CCCOC(=O)c1ccc(N)cc1`, with 0% (inactive); and `CN(C/C=C/C#CC(C)(C)C)Cc1cccc2ccccc12`, with -2.15% (inactive).
Then `CCCCCC(C)N` (stereo not given), with 1.43% (inactive); and `OCC(O)CS` (stereo not given), with 9.89% (inactive); and `CCOC(N)=O`, with 1.76% (inactive).
Then `CC(C)c1cc2c(cc1S(=O)(=O)O)[C@@]1(C)CCC[C@@](C)(C(=O)O)[C@@H]1CC2`, with -15.9% (inactive); and `Nc1ccc(C(=O)Oc2ccccc2)c(O)c1`, with 6.18% (inactive); and `O=S1(=O)OC(c2ccc(O)cc2)(c2ccc(O)cc2)c2ccccc21`, with -5.53% (inactive).
`CC(C)CCOC(=O)c1ccc(N(C)C)cc1`: the “activity change, negative = inhibition” value was -3.32% (inactive).
Then `O=C(NCN1CCOCC1)c1cnccn1`, with 23.3% (inactive); and `CCCCCCCCCCC(CO)CCCCCCCC` (stereo not given), with -4.59% (inactive); and `O=C(O)Cn1c(C(=O)Nc2nc(-c3ccccc3Cl)cs2)cc2ccccc21`, with 17.4% (inactive).
Take `O=C(/C=C/c1ccccc1)OCc1ccccc1`: the “activity change, negative = inhibition” value is -1.05% (inactive).
On to `CCOc1cc(NC(C)=O)ccc1C(=O)OC`, for which the “activity change, negative = inhibition” value is -2.93% (inactive).
In the case of `CC(=O)Nc1ccc(C(=O)O)cc1` it was 11.2% (inactive).
Then `COc1ccccc1OC(=O)Oc1ccccc1OC`, with -2.08% (inactive).
For the compound `CCCCCCCCCCCCCCCCC(C(=O)O)C(O)(CC(=O)O)C(=O)O` (stereo not given), the “activity change, negative = inhibition” value was 3.37% (inactive).
Then `Nc1ncnc(Nc2ccccc2)n1`, with -1.14% (inactive); and `Cc1cc(-n2nc3ccc(Cl)cc3n2)c(O)c(C(C)(C)C)c1`, with 4.59% (inactive).
In the case of `CC(=O)Oc1cccc(O)c1`, the “activity change, negative = inhibition” value is -8.01% (inactive).
Then `FC(F)(F)C(Cl)Br` (stereo not given), with 4.9% (inactive); and `O=C(O)Cc1cn(-c2ccccc2)nc1-c1ccc(Cl)cc1`, with 0.907% (inactive).

The record behind these values is PubChem BioAssay (NCATS).
